Experimental data from ChEMBL document CHEMBL3988442, “University of Dundee, Small-Polar-MMV Screening Library” (2021).
For some of these results: Measured potencies and affinities stand elsewhere.

Key:
Design in all cases: scale not given: direction of the effect not stated beside the values
[1] = target: Protein translocase subunit SecA (Escherichia coli (strain K12)) (UniProt P10408); experiment: Assay to Identify E. coli SecA ATPase Inhibitors; type: functional; conditions: 30 µM
[2] = target: T1, Ubiquitin-activating enzyme e1, putative (Leishmania donovani (strain BPK282A1)) (UniProt E9BSI1); experiment: Leishmania donovani Ubiquitin Activating Enzyme (LdE1); type: functional; conditions: 30 µM
T1 sequence (whole entry): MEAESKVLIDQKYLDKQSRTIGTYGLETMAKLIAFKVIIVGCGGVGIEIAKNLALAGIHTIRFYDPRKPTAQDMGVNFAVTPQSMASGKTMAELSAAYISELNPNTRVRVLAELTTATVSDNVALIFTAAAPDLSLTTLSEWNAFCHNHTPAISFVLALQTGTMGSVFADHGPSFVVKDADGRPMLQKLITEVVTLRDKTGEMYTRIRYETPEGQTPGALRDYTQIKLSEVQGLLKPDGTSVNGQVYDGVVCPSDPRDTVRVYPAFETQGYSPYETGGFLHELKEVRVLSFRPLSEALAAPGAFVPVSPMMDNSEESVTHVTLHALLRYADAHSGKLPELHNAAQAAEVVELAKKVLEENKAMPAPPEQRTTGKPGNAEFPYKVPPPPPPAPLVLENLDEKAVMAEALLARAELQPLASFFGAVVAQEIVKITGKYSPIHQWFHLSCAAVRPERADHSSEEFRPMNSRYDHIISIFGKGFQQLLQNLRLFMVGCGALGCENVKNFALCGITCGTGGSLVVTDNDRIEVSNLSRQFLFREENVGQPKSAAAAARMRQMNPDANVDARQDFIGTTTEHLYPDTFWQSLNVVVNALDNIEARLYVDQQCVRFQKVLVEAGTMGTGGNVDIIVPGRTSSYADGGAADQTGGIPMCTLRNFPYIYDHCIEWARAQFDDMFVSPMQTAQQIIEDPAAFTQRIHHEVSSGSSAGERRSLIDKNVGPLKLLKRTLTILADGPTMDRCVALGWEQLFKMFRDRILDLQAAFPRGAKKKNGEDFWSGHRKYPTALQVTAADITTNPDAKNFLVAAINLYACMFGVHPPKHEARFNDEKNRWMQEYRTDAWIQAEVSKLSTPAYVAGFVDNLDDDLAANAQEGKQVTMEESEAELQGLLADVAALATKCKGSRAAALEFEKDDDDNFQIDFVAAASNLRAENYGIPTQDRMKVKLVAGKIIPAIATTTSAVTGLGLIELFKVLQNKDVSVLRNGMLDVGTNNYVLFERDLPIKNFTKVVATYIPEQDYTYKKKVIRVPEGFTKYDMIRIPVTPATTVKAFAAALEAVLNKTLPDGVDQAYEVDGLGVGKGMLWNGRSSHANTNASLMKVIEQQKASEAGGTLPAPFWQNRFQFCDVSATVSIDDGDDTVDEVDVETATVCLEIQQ

[3] = target: AMP-activated protein kinase, AMPK (Homo sapiens) (UniProt P54646+O43741+P54619+Q9UGJ0+Q9Y478+Q13131+Q9UGI9); experiment: AMP-dependent Kinase enzyme assay. An in vitro enzyme assay that detects ADP turnover that is directly proportional to AMPK activity. This uses naive AMPK that is activated during the assay with MK-8722; type: functional; conditions: 30 µM
[4] = target: Sialic acid-binding Ig-like lectin 9 (Homo sapiens) (UniProt Q9Y336); experiment: Hs-Siglec9 ALPHAscreen SOP 20170721; conditions: 10 µM
Trypanosoma cruzi = experiment: Trypanosoma cruzi phosphomannomutase and mannose-1-phosphate guanylyltransferase assay; type: functional; conditions: 10 µM
[5] = target: T2, Arginase-2, mitochondrial (Homo sapiens) (UniProt P78540); experiment: in vitro enzyme assay to detect the production of urea directly proportional to the activity of Arginase II; type: functional; conditions: 33.3 µM; also: in the data most compounds retested in dose-response had high values
T2 sequence (whole entry): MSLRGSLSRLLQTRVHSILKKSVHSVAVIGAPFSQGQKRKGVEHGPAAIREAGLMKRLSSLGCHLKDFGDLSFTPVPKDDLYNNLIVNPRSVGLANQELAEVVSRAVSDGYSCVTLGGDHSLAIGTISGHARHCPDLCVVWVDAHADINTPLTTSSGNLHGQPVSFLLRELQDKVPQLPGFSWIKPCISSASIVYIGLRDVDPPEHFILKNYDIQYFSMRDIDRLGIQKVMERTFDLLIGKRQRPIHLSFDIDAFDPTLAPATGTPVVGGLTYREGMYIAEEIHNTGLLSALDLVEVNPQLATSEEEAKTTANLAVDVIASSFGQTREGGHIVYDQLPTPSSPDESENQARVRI

[6] = target: T3, Proteasome subunit beta (Trypanosoma cruzi) (UniProt O96673); experiment: Trypanosoma cruzi proteasome chymotrypsin-like activity (TcProtChymo) assay.; also: in the data most compounds retested in dose-response had high values; type: functional; conditions: 9.37 µM
T3 sequence (whole entry): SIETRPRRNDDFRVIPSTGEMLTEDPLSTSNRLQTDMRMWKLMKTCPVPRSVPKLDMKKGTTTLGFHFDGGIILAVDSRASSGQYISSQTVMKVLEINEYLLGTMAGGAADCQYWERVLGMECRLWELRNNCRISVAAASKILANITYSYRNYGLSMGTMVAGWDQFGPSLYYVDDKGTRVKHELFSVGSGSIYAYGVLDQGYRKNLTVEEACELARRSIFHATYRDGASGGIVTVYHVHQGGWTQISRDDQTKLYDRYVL

Homo sapiens = species on record: Homo sapiens; experiment: To identify inhibition of the IFN signalling (Jak-Stat) pathway via expression of an eGFP reporter gene under the control of an IFN-stimulated response element (ISRE) containing MxA promoter.; type: functional; conditions: 30 µM
[7] = target: T4, Tyrosyl-tRNA synthetase, putative (Trypanosoma cruzi (strain CL Brener)) (UniProt Q4DSP6); experiment: Trypanosoma cruzi tyrosyl tRNA synthetase (TcYRS) _High Tyrosine SOP; type: functional; conditions: 30 µM; also: in the data most compounds retested in dose-response had high values
T4 sequence (whole entry): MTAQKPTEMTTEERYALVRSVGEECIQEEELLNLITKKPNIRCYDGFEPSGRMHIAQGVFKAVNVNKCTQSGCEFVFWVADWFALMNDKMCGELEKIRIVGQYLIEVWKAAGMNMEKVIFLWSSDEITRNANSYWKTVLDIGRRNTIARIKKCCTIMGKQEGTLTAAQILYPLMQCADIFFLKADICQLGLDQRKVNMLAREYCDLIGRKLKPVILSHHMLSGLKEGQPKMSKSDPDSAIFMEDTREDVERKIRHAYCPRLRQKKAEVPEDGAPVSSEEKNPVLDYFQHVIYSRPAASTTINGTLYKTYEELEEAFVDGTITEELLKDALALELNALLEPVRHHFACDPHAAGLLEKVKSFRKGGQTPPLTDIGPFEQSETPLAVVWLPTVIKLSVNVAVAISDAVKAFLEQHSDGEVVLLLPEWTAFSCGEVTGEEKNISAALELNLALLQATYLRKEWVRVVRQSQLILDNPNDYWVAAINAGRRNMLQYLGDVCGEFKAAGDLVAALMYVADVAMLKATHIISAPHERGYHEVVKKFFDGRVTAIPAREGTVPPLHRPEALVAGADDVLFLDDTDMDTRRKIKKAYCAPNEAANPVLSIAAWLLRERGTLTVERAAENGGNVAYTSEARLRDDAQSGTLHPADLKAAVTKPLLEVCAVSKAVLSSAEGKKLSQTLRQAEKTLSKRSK

[8] = target: T4, Tyrosyl-tRNA synthetase, putative (Trypanosoma cruzi (strain CL Brener)); experiment: Trypanosoma cruzi tyrosyl tRNA synthetase (TcYRS) SOP; type: functional; conditions: 30 µM
[9] = target: Chromo domain-containing protein 1 (Saccharomyces cerevisiae (strain ATCC 204508 / S288c) (Baker's yeast)) (UniProt P32657); experiment: ScCHD-1 Enzyme Inhibition Assay; type: functional; conditions: 30 µM; also: in the data most compounds retested in dose-response had high values
Chain of Chromo domain-containing protein 1 (Saccharomyces cerevisiae (strain ATCC 204508 / S288c) (Baker's yeast)) (P32657 whole entry, the tested form may be a part): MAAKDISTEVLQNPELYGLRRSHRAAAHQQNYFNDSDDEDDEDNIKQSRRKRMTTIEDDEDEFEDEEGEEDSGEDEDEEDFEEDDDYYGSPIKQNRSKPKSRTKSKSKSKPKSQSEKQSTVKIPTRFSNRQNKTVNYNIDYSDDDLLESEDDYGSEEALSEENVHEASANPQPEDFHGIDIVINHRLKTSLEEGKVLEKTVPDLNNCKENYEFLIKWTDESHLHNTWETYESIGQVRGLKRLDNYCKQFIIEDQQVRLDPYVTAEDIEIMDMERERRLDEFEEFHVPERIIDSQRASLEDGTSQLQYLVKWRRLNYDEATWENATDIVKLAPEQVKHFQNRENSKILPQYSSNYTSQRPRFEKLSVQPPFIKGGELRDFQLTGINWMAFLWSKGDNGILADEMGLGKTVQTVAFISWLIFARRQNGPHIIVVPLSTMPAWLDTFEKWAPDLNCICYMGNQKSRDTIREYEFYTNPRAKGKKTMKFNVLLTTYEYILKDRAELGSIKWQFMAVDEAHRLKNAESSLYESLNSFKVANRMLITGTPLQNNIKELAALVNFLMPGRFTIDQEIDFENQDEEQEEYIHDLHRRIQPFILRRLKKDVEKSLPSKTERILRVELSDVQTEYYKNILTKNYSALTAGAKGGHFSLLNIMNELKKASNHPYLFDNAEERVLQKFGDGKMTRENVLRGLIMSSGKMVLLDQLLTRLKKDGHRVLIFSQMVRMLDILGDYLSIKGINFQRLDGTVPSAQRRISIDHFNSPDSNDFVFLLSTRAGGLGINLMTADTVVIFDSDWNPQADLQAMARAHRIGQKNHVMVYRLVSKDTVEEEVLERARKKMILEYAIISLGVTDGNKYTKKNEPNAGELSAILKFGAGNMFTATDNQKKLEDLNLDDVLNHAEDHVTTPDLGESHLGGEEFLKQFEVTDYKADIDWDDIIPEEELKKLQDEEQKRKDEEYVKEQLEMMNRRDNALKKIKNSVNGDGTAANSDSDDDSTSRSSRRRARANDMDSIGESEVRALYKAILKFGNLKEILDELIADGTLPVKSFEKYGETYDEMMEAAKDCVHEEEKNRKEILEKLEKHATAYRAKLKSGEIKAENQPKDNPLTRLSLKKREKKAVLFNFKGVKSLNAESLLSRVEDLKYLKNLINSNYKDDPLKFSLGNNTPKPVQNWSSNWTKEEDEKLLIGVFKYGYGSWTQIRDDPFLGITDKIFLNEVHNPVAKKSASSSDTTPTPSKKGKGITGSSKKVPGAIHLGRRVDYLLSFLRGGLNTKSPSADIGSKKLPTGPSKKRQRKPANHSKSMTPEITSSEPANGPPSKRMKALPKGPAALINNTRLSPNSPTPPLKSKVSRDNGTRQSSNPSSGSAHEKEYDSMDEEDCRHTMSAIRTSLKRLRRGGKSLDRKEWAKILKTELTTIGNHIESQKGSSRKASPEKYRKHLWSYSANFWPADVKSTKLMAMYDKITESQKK

Chain of Protein translocase subunit SecA (Escherichia coli (strain K12)) (P10408 whole entry): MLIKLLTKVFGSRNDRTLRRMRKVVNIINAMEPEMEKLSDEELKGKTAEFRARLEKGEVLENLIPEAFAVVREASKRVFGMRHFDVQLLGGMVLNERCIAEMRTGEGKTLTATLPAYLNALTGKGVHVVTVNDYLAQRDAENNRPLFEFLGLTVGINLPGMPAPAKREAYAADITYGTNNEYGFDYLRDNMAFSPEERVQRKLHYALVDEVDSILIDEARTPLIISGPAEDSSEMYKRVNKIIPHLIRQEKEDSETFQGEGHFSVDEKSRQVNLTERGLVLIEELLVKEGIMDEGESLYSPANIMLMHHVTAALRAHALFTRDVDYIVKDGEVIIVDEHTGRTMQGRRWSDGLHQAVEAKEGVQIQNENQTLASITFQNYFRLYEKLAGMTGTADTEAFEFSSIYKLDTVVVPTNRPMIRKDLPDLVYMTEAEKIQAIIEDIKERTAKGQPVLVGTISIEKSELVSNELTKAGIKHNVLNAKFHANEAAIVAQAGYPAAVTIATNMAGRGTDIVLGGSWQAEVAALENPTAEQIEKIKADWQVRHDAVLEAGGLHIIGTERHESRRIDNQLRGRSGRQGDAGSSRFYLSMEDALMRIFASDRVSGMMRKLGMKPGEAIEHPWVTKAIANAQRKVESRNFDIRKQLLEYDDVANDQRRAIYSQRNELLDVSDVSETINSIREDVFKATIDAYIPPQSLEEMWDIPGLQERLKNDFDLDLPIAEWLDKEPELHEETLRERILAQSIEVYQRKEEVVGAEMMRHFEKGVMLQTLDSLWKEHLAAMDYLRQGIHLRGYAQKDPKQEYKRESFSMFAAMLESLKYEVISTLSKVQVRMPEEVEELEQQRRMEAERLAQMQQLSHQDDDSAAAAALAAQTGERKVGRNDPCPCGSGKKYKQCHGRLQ
Chain of Sialic acid-binding Ig-like lectin 9 (Homo sapiens) (Q9Y336 whole entry): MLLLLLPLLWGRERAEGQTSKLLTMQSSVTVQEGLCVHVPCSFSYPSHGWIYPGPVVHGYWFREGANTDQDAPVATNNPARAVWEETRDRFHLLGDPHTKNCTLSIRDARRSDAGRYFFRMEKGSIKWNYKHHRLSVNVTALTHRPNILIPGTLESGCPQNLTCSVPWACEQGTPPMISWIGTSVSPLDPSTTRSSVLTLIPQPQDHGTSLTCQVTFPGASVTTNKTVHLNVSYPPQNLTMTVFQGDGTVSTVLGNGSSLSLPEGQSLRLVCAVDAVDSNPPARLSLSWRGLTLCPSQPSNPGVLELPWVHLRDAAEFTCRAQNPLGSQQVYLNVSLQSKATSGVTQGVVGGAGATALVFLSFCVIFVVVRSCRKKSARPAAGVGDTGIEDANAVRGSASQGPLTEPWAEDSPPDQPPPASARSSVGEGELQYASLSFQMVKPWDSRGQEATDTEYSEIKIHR

| SMILES | Percent Effect [1] [%] | Percent Effect [2] [%] | Percent Effect [3] [%] | Percent Effect [4] [%] | Percent Effect (Trypanosoma cruzi) [%] | Percent Effect [5] [%] | Percent Effect [6] [%] | Percent Effect (Homo sapiens) [%] | Percent Effect [7] [%] | Percent Effect [8] [%] | Percent Effect [9] [%] |
| --- | --- | --- | --- | --- | --- | --- | --- | --- | --- | --- | --- |
| CCOc1ccccc1Nc1nc2c(C)nn(C)c2c(=O)n1C | -4.55 | 20.8 | 1.12 | 10.9 | 3.64 | 6.9 | 10.7 | -5.39 | 8.6 | 18.5 | -6.44 |
| COc1cc(CNC(=O)NCCCF)cc(Br)c1OC | -5.95 | -2.67 | 3.23 | -1.26 | -2.24 | 0 | -0.174 | 25.5 | 1.64 | 1.24 | 1.39 |
| O=C(c1cccc(S(=O)(=O)NCCCc2ccco2)c1)N1CCOCC1 | -4.29 | 2.74 | 6.53 | -4.06 | 1.37 | 1.82 | 5.86 | -5.12 | 7.53 | 15 | -2.3 |
| NC(=O)C1CCN(Cn2nc(-c3ccccc3)oc2=O)CC1 | -1.26 | 15.6 | 6.06 | 6.43 | 1.08 | -56.5 | 20.3 | 2.82 | 4.3 | 16.1 | -5.92 |
| Cc1cc(C)nc(N2CCN(C(=O)c3cc(Cl)c[nH]3)CC2)n1 | -3.35 | 8.22 | -2.54 | 4.32 | 0.595 | -3.99 | 17.2 | -6.92 | 10.4 | 16.1 | -1.43 |
| OCCOc1nc(-c2ccccc2Cl)no1 | -1.86 | 11 | -5.12 | 4.94 | 4.9 | 18.6 | 20.4 | 24.7 | 6.45 | 20 | -5.57 |
| Cc1cc(C)c2c(c1)C1(CC(=O)Nc3c1cnn3C(C)C)C(=O)N2 (stereo not given) | 0.0889 | 4 | 4.34 | 1.54 | 0.982 | -6.16 | 8.87 | 21.1 | 3.17 | 2.56 | -5.39 |
| CC(C)NC(=O)N1CCC(n2ccc(C(F)(F)F)n2)CC1 | -6.7 | 5.48 | -3.52 | -4.66 | -2.74 | -0.909 | 5.32 | -13.8 | 0 | 7.5 | -2.82 |
| c1cnc(-c2cnc(N3CCSCC3)nc2C2CC2)cn1 | -4.23 | 2.67 | 12.3 | 6.16 | -3.94 | -0.699 | 3.44 | 16 | 1.06 | 8.97 | -0.826 |
| CN(C)CC(=O)N1CCOC2(CCCN(c3ncccc3F)C2)C1 (stereo not given) | -5.7 | 8.11 | 1.61 | 5.4 | 0 | 1.25 | 4.48 | 8.63 | 7.92 | 13.4 | -5.27 |
| CC(=O)c1cn(CC(=O)NC(C(=O)O)C(C)C)c2ccccc12 (stereo not given) | -5.18 | -2.67 | 1.25 | -4.07 | -3.99 | -1.04 | 8.72 | -13.9 | 1.64 | 1.24 | 3.17 |
| CNc1cc(N2CCCC2CNCc2c[nH]nc2C(C)(C)C)ncn1 (stereo not given) | -3.59 | 0 | -14.4 | -4.25 | -4.88 | -4.17 | 6 | -0.674 | 5.94 | 6.1 | 0.0939 |
| CC(CNC(=O)N1CCN(c2cnccn2)CC1)Cc1cccs1 (stereo not given) | -2.51 | 2.7 | 6.5 | 15.7 | -1.95 | -1.67 | 10.6 | -1.65 | 0.99 | -6.1 | 0.413 |
| Cc1nn(C)c(C)c1C1CCCN1C(=O)c1ccc(CN(C)C)cc1 (stereo not given) | -0.183 | 21.6 | 2.25 | -4.88 | 2.14 | 0.554 | 11.1 | 11.4 | -20.8 | 23.2 | -6.46 |
| CCc1ccc(C(=O)O)cc1S(=O)(=O)Nc1ccc(F)c(C#N)c1 | -2.04 | -2.7 | -11.6 | 10.6 | 3.87 | -0.802 | 1.08 | 7.96 | -2.46 | 1.24 | -2.76 |
| O=C1NC2(CCN(C(=O)Cc3ccsc3)CC2)CC1c1ccncc1 (stereo not given) | 2.65 | 10.4 | 2.31 | -7.01 | -7.99 | 16.1 | 11.1 | 5.79 | 6.35 | 14.1 | -9.26 |
| Cc1nc(N2CCN(C(=O)c3ccsc3)CC2)c2cnn(C)c2n1 | -3.6 | 2.7 | -6.08 | 16.1 | 1.6 | -6.01 | 5.04 | 5.31 | 4.43 | 13.6 | -7.11 |
| CC(=O)NCC(=O)N1C[C@H](OCc2cccnc2)[C@H]2COC[C@H]21 | -4.16 | 2.7 | 1.91 | 2.9 | -4.49 | 2.5 | 12.3 | 5.47 | 4.95 | 6.1 | -2.54 |
| CN1C(=O)C(c2cccnc2)CC12CCN(C(=O)c1cccn1C)CC2 (stereo not given) | -1.55 | 0 | -0.439 | 0.0913 | 0 | 4.48 | 6.67 | -2.67 | -3.12 | -2.5 | -4.59 |
| CC(C#N)CSc1ccccc1NCC(=O)NCc1ccccc1 (stereo not given) | -3.57 | -8.22 | 11.4 | 8.76 | 5.49 | 14.1 | 11.7 | 19.4 | -2.15 | -5 | -1.42 |
